Results on 13 compounds are retold here after PubChem BioAssay (NCI).

SMILES strings stand for the structures. About 83,000 compounds went through this panel and 20% of them were active in at least one assay; those are over-represented in the sample as a whole.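 Testing used 96-well plates and a 48-hour single-concentration exposure. Example: -40 means 40% of the starting cells died.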 The source made the active and inactive calls. The calls were made as follows: active = growth percent below 10; inactive = the rest.

This experiment concerns HL-60(TB) leukemia. Description: NCI-60 one-dose screen, 48 h (100 = growth as untreated, 0 = no growth, -100 = all killed). Particulars: 10 µM unless noted.
`C[C@H](C(=O)N(CCc1ccc(Cl)c(Cl)c1)Cc1cncs1)[C@@H]1CC[C@H](C[C@H](C)n2cc(CN3CCC(c4ccc(Cl)cc4)CC3)nn2)O1`: the growth was -71.2% (active).

Regarding `COc1cc(C2C=C(C)N=C3SC=NN32)cc(OC)c1OC` (stereo not drawn), the growth is 94.7% (inactive).

As for `Cc1ccc(/C=C/C(=N/N=C(N)N)c2ccccc2)cc1`, the growth is 7.52% (active). As for `O=C(NCCCNC(=O)OCc1ccc2cccc(O)c2n1)OCc1ccc2cccc(O)c2n1`, the growth is 45.5% (inactive).

As for `CN(C)C1=NCCN1`, the growth is 97.9% (inactive). In the case of `CCOC(=O)C(CC)n1c(=O)c2cc(OC)c(OC)cc2c2cnc3[nH]ccc3c21` (stereo not drawn), the growth is 62.1% (inactive). As for `Cn1cc(-c2csc(-c3cn(C)c4ccc(Br)cc34)n2)c2cnccc21`, the growth was -58.4% (active). Regarding `CC1=CC=C(NC(=O)/C=C/c2ccccc2)CC1Nc1nccc(-c2cccnc2)n1` (stereo not drawn), the growth is -0.0857% (active). In the case of `C=C(CN=[N+]=[N-])[C@@H]1CC[C@]2(C)[C@H](CC[C@@H]3[C@H]4[C@H]5OC(=O)[C@@]4(CCC5(C)C)CC[C@]32C)[C@@]1(C)CCC#N` it was 22.7% [100 µM] (inactive); in that of `COc1ccc(Cl)cc1NC(=O)c1cc2c(n1C)-c1nc(NC(=O)C(C)(C)C)sc1CC2`, 82.7% (inactive).

Take `CN1C(=O)N(C)C2C1NN=c1s/c(=C\c3ccc(Br)cc3)c(=O)n12` (stereo not drawn): the growth was -13.8% (active).

Take `CC(C)(C)C(=O)Nc1nc2c(s1)CCc1ccn(S(=O)(=O)c3ccccc3)c1-2`: the growth was 70% (inactive). The figure for `O=C1c2ccccc2OC=C(c2ccccc2)N1CCCCNc1ccc(S(=O)(=O)Nc2ncccn2)cc1` is 73.1% (inactive).
